Hits are enriched below; roughly 2.8% of the tested compounds scored in any of these assays.
ERa coact pot: ER-alpha (human) coactivator binding potentiation; P03372; coactivator binding (% of control), % at 25.6 µM; 86,000 compounds, 1.3% hits; TR-FRET ERalpha-LBD/SRC-Cy5 coactivator binding, 2 h; 100 = basal binding, no effect; in the data active = activity above about 200%;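 also: binding measured in presence of low estradiol as agonist stimulus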
Target sequence (P03372 whole entry, looked up, the tested form may be a part): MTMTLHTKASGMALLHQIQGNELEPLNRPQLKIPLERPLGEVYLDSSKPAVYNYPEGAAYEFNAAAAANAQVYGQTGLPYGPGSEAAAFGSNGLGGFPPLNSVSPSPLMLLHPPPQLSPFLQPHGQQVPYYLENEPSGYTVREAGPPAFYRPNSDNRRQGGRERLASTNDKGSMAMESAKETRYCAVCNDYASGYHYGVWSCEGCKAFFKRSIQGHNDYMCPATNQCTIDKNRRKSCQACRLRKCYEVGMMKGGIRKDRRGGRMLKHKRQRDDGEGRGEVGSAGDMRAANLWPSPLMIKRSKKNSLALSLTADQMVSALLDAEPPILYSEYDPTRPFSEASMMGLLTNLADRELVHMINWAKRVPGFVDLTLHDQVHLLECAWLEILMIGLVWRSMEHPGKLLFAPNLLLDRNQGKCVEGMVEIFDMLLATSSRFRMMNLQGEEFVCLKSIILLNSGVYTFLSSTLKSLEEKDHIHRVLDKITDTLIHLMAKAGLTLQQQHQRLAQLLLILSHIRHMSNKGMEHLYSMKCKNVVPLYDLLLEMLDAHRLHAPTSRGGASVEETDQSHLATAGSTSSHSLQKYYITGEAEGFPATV
ERa coact inh: blocks coactivator binding to human estrogen receptor alpha; TR-FRET ER-alpha LBD / SRC-1 peptide, estradiol-bound; inhibition, % at 25.6 µM; 86,000 compounds, 1.7% hits; P03372; in the data active = inhibition above about 50%
EphB4 ephrin blk: antagonists of human EphB4-ephrin-B2 interaction; inhibition, % at 7 µM; 97,000 compounds, 0.15% hits; P54760; EphB4 LBD / TNYL-RAW-Alexa532 peptide, fluorescence polarization;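 active = inhibition above the screen-wide mean inhibition plus 3 SD, cut at about 15% in these data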
ERb SRC1 inh: blocks coactivator binding to human estrogen receptor beta | Q92731 | TR-FRET ER-beta LBD / SRC1-Cy5 peptide binding; receptor agonist-loaded with 1 µM estradiol | inhibition, % at 25.6 µM | 86,000 compounds, 1.3% hits | AID 633;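 active = compounds whose percent inhibition of the receptor-coactivator binding signal exceeds about 50% in the single-dose screen, limit read from the data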
Of the large screens only hits and unclear results are named; the others gave an inactive call; [ ] = dose if it differs, or a comment.

CCCCSc1nc2c(cnn2-c2ccc(F)cc2)c(=O)[nH]1	ERa coact pot 209.4[fluorescence artefact?]
CCc1nc(SCC(N)=O)c2c(=O)n(C)c(=O)n(C)c2n1	none
O=C(N/N=C/c1ccncc1)/C(=C/c1ccccc1)NC(=O)c1ccccc1	none (no result: ERa coact pot, ERa coact inh, ERb SRC1 inh)
CC(C)NC(=O)c1onc(CSc2cccc(Cl)c2)c1C(=O)O	none (no result: ERa coact pot, ERa coact inh, ERb SRC1 inh)
CCCN(CCC)S(=O)(=O)c1ccc(C(=O)N2CCCc3ccccc32)cc1	none
COC(=O)C(C)N(C(=O)c1ccc(C(=O)c2ccccc2)cc1)c1c(C)cccc1C (stereo not given)	none
O=c1c2c3c(sc2nc2sc(CN4CCOCC4)cn12)CCCC3	none
CC12C(=O)N(Cc3ccco3)C(=O)C1C1c3ccccc3C2c2ccccc21 (stereo not given)	ERb SRC1 inh 55.2[fluorescence artefact?]
O=C1C2C3c4ccccc4C(c4ccccc43)C2C(=O)N1Cc1ccco1 (stereo not given)	none (no result: EphB4 ephrin blk)
O=c1[nH]c2cc3c(cc2cc1C(c1nnnn1C1CCCC1)N1CCCc2ccccc21)OCCO3 (stereo not given)	none (no result: EphB4 ephrin blk)
CCN(CC)c1ccc2c(c1)oc(=O)c1c(Cl)cc(=O)oc12	ERa coact pot 308.9
O=C1CC(=C2c3ccccc3-c3ccccc32)C(=O)N1CCCCN1CCN(c2ccccc2)CC1	none
C#Cc1ccc(C(=O)Nc2cc(C(N)=O)ccc2N2CCOCC2)cc1	ERa coact inh 68.9[fluorescence artefact?]
CCC(C)n1c(C)nc2c(c1=O)c1nc3ccccc3nc1n2-c1ccc2c(c1)OCCO2 (stereo not given)	ERa coact pot 256[fluorescence artefact?] (no result: EphB4 ephrin blk)
COc1ccc2nc(NC(=O)C3COc4ccccc4O3)sc2c1 (stereo not given)	none
CC(=O)NCCOC(=O)Nc1ccncc1	ERa coact inh 55
CCCOc1ccc(-c2nnn(CC(=O)c3ccc4c(c3)OCCO4)n2)cc1	none
COc1ccc(OCc2nnc(SC(C)C(=O)Nc3nccs3)n2-c2ccccc2)cc1 (stereo not given)	none
Cc1ccc(-c2csc(NC(=O)c3cccc(S(=O)(=O)N4CCN(C)CC4)c3)n2)cc1	none (no result: EphB4 ephrin blk)
Cn1c(=O)c2c(nc(SCC(=O)c3cccs3)n2Cc2ccc(F)cc2)n(C)c1=O	ERa coact pot active[fluorescence artefact?]
CCn1c2ccccc2c2cc(C3C(C#N)=C(C)NC(C)=C3C#N)ccc21	ERa coact pot 214.6
COC(=O)c1ccc(CSc2nc3c(cnn3-c3ccc(Cl)cc3)c(=O)[nH]2)o1	ERa coact pot 342.7[fluorescence artefact?]
c1ccc(-c2nn3c(Cn4nnc5ccccc54)nnc3s2)nc1	ERa coact inh 84.5[fluorescence artefact?]
COc1ccc(-c2nnn(CC(=O)Nc3sc4c(c3C#N)CCCC4)n2)cc1	ERa coact inh 51[fluorescence artefact?]
COc1ccc(NC(=O)Cn2c(-c3ccccc3)cn(-c3ccc(C)cc3)c2=O)cc1	ERa coact pot 201
CCNc1ccc(Br)cc(C(=O)/C=C/c2ccc(Cl)cc2Cl)c1=O	ERa coact inh 84.5[fluorescence artefact?], ERb SRC1 inh 75.9[fluorescence artefact?]
COCCSc1ccccc1C(=O)Nc1cc(C)on1	ERb SRC1 inh 95.9[fluorescence artefact?]
Clc1ccc(COc2ccccn2)c(Cl)c1	none
CC(C)OP(=O)(OC(C)C)C1(O)C(=O)Nc2ccccc21 (stereo not given)	none (no result: ERa coact pot, ERa coact inh, ERb SRC1 inh)
CC(NC(=O)Cn1nnc(-c2ccncc2)n1)c1ccccc1 (stereo not given)	none
COC(=O)c1cc(NC(=O)Cc2ccccc2[N+](=O)[O-])cc(C(=O)OC)c1	none (no result: ERa coact pot, ERa coact inh, ERb SRC1 inh)
CC1(C)Cc2c(C#N)c(OCC(=O)c3ccc(Cl)cc3)nc(-c3ccco3)c2CO1	none
NC(=O)C1CCN(C(=O)C2c3ccccc3C(=O)N3CCc4ccccc4C23)CC1 (stereo not given)	none
COc1ccc(-c2nc3c(c(=O)[nH]c(=O)n3Cc3ccccc3)n2C)cc1	ERa coact pot 270[fluorescence artefact?]
Cc1ccc(N(CC(=O)Nc2ccc3c(c2)OCCO3)S(=O)(=O)c2c(C)noc2C)cc1	none
Cc1ccc(C)c2[nH]c(=O)c(C(c3nnnn3Cc3ccccc3)N3CCc4ccccc4C3)cc12 (stereo not given)	ERa coact pot 293.8[fluorescence artefact?], ERa coact inh 51.5[fluorescence artefact?]
COc1ccc(-n2c(SCCC#N)nnc2-c2cc(Cl)ccc2OC)cc1Cl	ERa coact pot 398.6[fluorescence artefact?]
CCSc1nnc([C@H](Cc2ccccc2)NC(=O)OC(C)(C)C)o1	none
COc1cc(NC(=O)Cc2ccc(Cl)cc2)ccc1NC(=O)c1ccco1	none
Cc1nc2cccc(C)n2c(=O)c1Cl	none
Cn1cnnc1SCC(=O)Nc1ccc2nc(SCc3ccccc3)sc2c1	ERa coact pot 366.2[fluorescence artefact?]
O=C(NNC(=O)C1CC(c2cccnc2)=NO1)Nc1cccc(F)c1 (stereo not given)	none (no result: ERa coact pot, ERa coact inh, ERb SRC1 inh)
CCN(CC)C(=O)CSc1nc2sc3c(c2c(=O)n1-c1ccc(C)cc1)CC(C)(C)SC3	ERa coact pot 245.8
